# Records with an inconclusive call do not appear. The source made the active and inactive calls. The call rests on the fitted dose curve; in most records, active means well fitted inhibition curve with a large enough effect; inconclusive means small, poorly fitted or top-dose-only effect; inactive means no such curve, though single readings can be large or run the other way.
# Test: Primary qHTS for small molecule stabilizers of the endoplasmic reticulum resident proteome: Secreted ER Calcium Modulated Protein (SERCaMP) assay (AID 1508630)
# Conditions: SH-SY5Y GLuc-SERCaMP (Gaussia luciferase released on ER calcium loss) secretion, thapsigargin, luminescence; series mostly up to 38.4 µM; activity change, negative = inhibition: at the top concentration
# Excerpt: Assay Provider: Brandon K. Harvey Ph.D.
# National Institute on Drug Abuse, National Institutes of Health, Baltimore, MD
# Endoplasmic reticulum (ER) dysregulation is associated with human pathologies including neurodegenerative, cardiovascular, muscular, and diabetic conditions. Maintenance of ER calcium is critical for functions of the ER and its depletion can lead to loss of ER resident proteins, in a process termed exodosis. Therapeutic compounds capable of attenuating the redistribution of ER proteins under pathological conditions may slow or stop disease progression. To identify such compounds, we performed a quantitative high-throughput screen (qHTS) using the SERCaMP assay, which monitors secretion of ER resident proteins triggered by calcium depletion.
# SERCaMP was initially developed as a reporter of ER calcium homeostasis using a Gaussia luciferase with a modified signal peptide and carboxy-terminus (GLuc-SERCaMP), modifications that confer secretion of the reporter in response to ER calcium depletion (Henderson et al., 2014). The assay was used to screen 9,501 compounds, including a collection of drugs approved by the FDA (US), EMA (EU), NHI (Japan), and HC (Canada) regulatory agencies (Huang et al., 2011). Since the SERCaMP reporter reflects the exodosis phenomenon (Trychta et al., 2018a), compounds identified in the screen have the potential to prevent exodosis by different mechanisms such as stabilizing ER calcium or augmenting ERS retrieval.
# 1. Henderson, M.J., Wires, E.S., Trychta, K.A., Richie, C.T., and Harvey, B.K. (2014). SERCaMP: a carboxy-terminal protein modification that enables monitoring of ER calcium homeostasis. Mol Biol Cell 25, 2828-2839.
# 2. Huang, R., Southall, N., Wang, Y., Yasgar, A., Shinn, P., Jadhav, A., Nguyen, D.T., and Austin, C.P. (2011). The NCGC pharmaceutical collection: a comprehensive resource of clinically approved drugs enabling repurposing and chemical genomics. Sci Transl Med 3, 80ps16.
# 3. Trychta, K.A., Back, S., Henderson, M.J., and Harvey, B.K. (2018a). KDEL Receptors Are Differentially Regulated to Maintain the ER Proteome under Calcium Deficiency. Cell Rep 25, 1829-1840 e1826.
# SEQUENCE No. (1, 2, 3, etc.); […] (e.g., Cells, Incubation, Reagent, etc.); VALUE and DESCRIPTION.
# 1; Reagent; 5 uL; 1000 SH-SY5Y cells per wells
# 3; Compound; 23 nL; Control inhibitor / compound library
# 5; Reagent; 100 nM; Thapsigargin
# 7; Reagent; 1 uL; 0.5x coelenterazine
# 8; Detection; Luminescence; ViewLux imaging system
# NOTES (numbers refer to sequence above)
# 1; SH-SY5Y human neuroblastoma cells stably expressing GLuc-SERCaMP (SH-SY5Y-GLuc-ASARTDL) cells were seeded in 1,536 well white tissue culture treated plates (Corning, Cat# 7464) in DMEM-high glucose-sodium pyruvate (ThermoFisher Scientific, Cat #10569) supplemented with 10% bovine growth serum (Hyclone), 10 U/ml penicillin (Gibco), 10 ug/ml streptomycin (Gibco), and 20 mM HEPES.
# 2; Assay plates were incubated for 5 hour at 37C in a humidified incubator containing 5% CO2.
# 3; qHTS libraries (23 nl, final concentrations of 1.53 uM, 7.67 uM, 38.3 uM) or controls (neutral control: DMSO, positive control: dantrolene) were added using a Kalypsis pin-tool Robotic System equipped with 1536 pinheads.
# 4; Cells were then incubated for 16 hours at 37C, 5% CO2.
# 5; Thapsigargin was added at 100 nM to deplete ER calcium stores.
# 6; Cells were incubated for 4 hour (37 °C, 5% CO2)
# 7; Gaussia luciferase in the medium was measured by adding 1 ul of 0.5x coelenterazine (final concentration 0.07x) prepared in Gaussia Luciferase Glow Assay Buffer (Pierce), without addition of the Cell Lysis Buffer Reagent.
# 8; Luminescence was measured using a ViewLux […] CCD imaging system (Perkin Elmer) equipped with clear filters. […] The same controls were also used for the calculation of the Z' factor, a measure of assay quality control, as previously described (Zhang et al., 1999). […]
# On the % scale 0 is the no-effect control and ±100 the full control effect; potency means the concentration at half of the fitted maximal effect.
Compound,"activity change, negative = inhibition",Potency
CC1CCC(C(=O)N(c2cc(C#CC(C)(C)C)sc2C(=O)O)C2CCC(O)CC2)CC1 (stereo not given),0% (inactive),
CC(C)(C)C(=O)Oc1ccc2c(c1)nc(NC(=O)c1cccc([N+](=O)[O-])c1)n2CCCO,-59.1% (inactive),
NC(=O)NN=Cc1ccc([N+](=O)[O-])o1,279% (inactive),
NC(=O)c1cccc(-c2cc(Nc3ccc(OC(F)(F)F)cc3)ncn2)c1,-8.15% (inactive),
OC[C@H]1O[C@@H](n2cnc3c2NC=NC[C@@H]3O)C[C@H]1O,5.21% (inactive),
CCOC(=O)O[C@]1(C(=O)OCCl)CC[C@@H]2[C@H]3CCC4=CC(=O)C=C[C@]4(C)[C@@H]3[C@@H](O)C[C@@]21C,19.9% (inactive),
COC(=O)N[C@H](C(=O)N1CCC[C@@H]1c1ncc(-c2ccc(-c3ccc(-c4cnc([C@@H]5CCCN5C(=O)[C@@H](NC(=O)OC)C(C)C)[nH]4)cc3)cc2)[nH]1)C(C)C,3.52% (inactive),
NC(CO)(CO)CCc1ccc(Sc2cccc(OCc3ccccc3)c2)cc1Cl,317% (inactive),
Cc1ccc(Nc2cc(-c3cccc(N4C(=O)c5ccccc5C4=O)c3)ncn2)cc1NS(C)(=O)=O,0% (inactive),
Cc1cc(OCCCc2c(C(=O)O)n(Cc3cccnc3)c3c(-c4c(COc5ccc(N6CCN([S+](C)(=O)[O-])CC6)cc5)nn(C)c4C)cccc23)cc(C)c1Cl,36.5% (inactive),
CCS(=O)(=O)N1CC(CC#N)(n2cc(-c3ncnc4[nH]ccc34)cn2)C1,0% (inactive),
CCc1ccc(C=C2SC(=S)NC2=O)cc1,12.5% (inactive),
O=C(NCc1ccncc1)C12C[C@H]3C[C@@H](C1)CC(c1ccc(Cl)cc1)(C3)C2,0% (inactive),
COc1cc(N2CCC(N3CCN(C)CC3)CC2)ccc1Nc1ncnc(Nc2ccccc2S(=O)(=O)C(C)C)n1,0% (inactive),
COc1ccc(-c2coc3cc(O)ccc3c2=O)cc1,89.6% (inactive),
c1ccc2c(-c3cnn4cc(-c5ccc(N6CCNCC6)cc5)cnc34)ccnc2c1,38.2% (inactive),
COCCCCC(=NOCCN)c1ccc(C(F)(F)F)cc1,120% (inactive),
O=C(O)c1c(Cl)c(Cl)c(Cl)c(Cl)c1-c1c2cc(I)c(=O)c(I)c-2oc2c(I)c(O)c(I)cc12,-15.4% (inactive),
O=C1NC(=O)C(=Cc2ccc3c(c2)OC(F)(F)O3)S1,131% (inactive),
O=c1ccn([C@@H]2O[C@H](CO)[C@H](O)[C@H]2O)c(=O)[nH]1,,1.68 µM (active)

Compound,"activity change, negative = inhibition",Potency
O=c1cc(-c2cccc3c2Sc2ccccc2S3)oc(N2CCOCC2)c1,0% (inactive),
COCCOC(=O)C1=C(C)NC2=C(C(=O)CC(c3ccccc3OC)C2)C1c1cccc(O)c1 (stereo not given),0% (inactive),
CCCCCNC(=O)N1CCC(CN(Cc2ccc(Cl)cc2)Cc2ccc([N+](=O)[O-])s2)C1 (stereo not given),-5.96% (inactive),
CC=CC[C@@H](C)C(=O)[C@H]1C(=O)N[C@@H](C(C)C)C(=O)N(C)CC(=O)N(C)[C@@H](CC(C)C)C(=O)N[C@@H](C(C)C)C(=O)N(C)[C@@H](CC(C)C)C(=O)N[C@@H](C)C(=O)N[C@H](C)C(=O)N(C)[C@@H](CC(C)C)C(=O)N(C)[C@@H](CC(C)C)C(=O)N(C)[C@@H](C(C)C)C(=O)N1C,162% (inactive),
O=C(OCC#CCSc1nnc(-c2cccc3ccccc23)o1)c1cc2ccccc2s1,46.7% (inactive),
CC(=O)N[C@@H](CS)C(=O)O,27.6% (inactive),
CC(C)C(=O)Oc1ccc(CO)cc1[C@H](CCN(C(C)C)C(C)C)c1ccccc1,-9.95% (inactive),
CC(C)=CC[C@@H](O)C1=CC(=O)c2c(O)ccc(O)c2C1=O,164% (inactive),
COc1cc(N2CCC(N3CCN(C)CC3)CC2)ccc1Nc1ncc(Cl)c(Nc2ccccc2S(=O)(=O)C(C)C)n1,0% (inactive),
O=C(O)c1ccccc1C(=O)Nc1ccc(-c2ccccc2)cc1,73.5% (inactive),
CC[C@@H]1C=C(C)C[C@H](C)C[C@H](OC)[C@H]2O[C@@](O)(C(=O)C(=O)N3CCCC[C@@H]3C(=O)O[C@H](C(C)=C[C@@H]3CC[C@H](Cl)[C@H](OC)C3)[C@H](C)[C@@H](O)CC1=O)[C@H](C)C[C@H]2OC,-38.4% (inactive),
CC[C@@]1(O)C[C@H](O[C@H]2C[C@H](N(C)C)[C@H](O[C@H]3C[C@H](O)[C@H](O[C@H]4CCC(=O)[C@H](C)O4)[C@H](C)O3)[C@H](C)O2)c2c(cc3c(c2O)C(=O)c2c(O)cccc2C3=O)[C@@H]1C(=O)OC,36.3% (inactive),
CO[C@H]1C=CC=C(C)C(=O)NC2=CC(=O)C(NCCN(C)C)=C(C[C@@H](C)C[C@H](OC)[C@@H](O)[C@@H](C)C=C(C)[C@@H]1OC(N)=O)C2=O,0% (inactive),
COc1ccc2c(Oc3ccc(NC(=O)c4c(C)n(CC(C)(C)O)n(-c5ccccc5)c4=O)nc3)ccnc2c1,-16.8% (inactive),
COC(=O)[C@@H]1[C@H]2C[C@H]3c4[nH]c5ccccc5c4CCN3C[C@@H]2CC[C@@H]1O,,inactive
CCC(CC)[C@H](NC(C)=O)[C@@H]1[C@H](O)[C@@H](C(=O)O)C[C@@H]1N=C(N)N,0% (inactive),
C=C1C(=O)OC(CCCCCCCC)C1C(=O)O (stereo not given),-11.7% (inactive),
NS(=O)(=O)c1ccc(NC2=CC(=O)c3ccccc3C2=O)cc1,-18.5% (inactive),
NC1=N[C@@]2(c3cc(NC(=O)c4ccc(F)cn4)ccc3F)COC[C@@H]2CS1,25.7% (inactive),
O=C1C(Cl)=C(NCCN2CCOCC2)C(=O)c2ncccc21,84.8% (inactive),
